Compound activity (PubChem)
Shown are actives, neighbours in structure and some others; about 18% of the full set was active somewhere.
TDP1 cell CPT – DT40-hTDP1 cell growth loss with CPT; AID 686979; Potency, µM (titrated, usually from 46.2 µM), for inactives: at the top dose activity change, negative = growth inhibition, actives largely listed as inhibitors; actives 12% (n = 420,000); chicken DT40 Tdp1-/-;hTDP1 cells + 20 nM CPT, ATP luminescence, 48 h; also: potency is read from the fitted curve at half-maximal effect; % is scaled to controls: 0 for no effect and ±100 for the full control effect; nearly all actives have a fitted effect of over 55% in size
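Chicken DT40 Tdp1-/- cells complemented with human TDP1, 400 cells/well, exposed to compounds plus 20 nM camptothecin for at least 48 h at 37 C; viability read as ATP content by CellTiter-Glo luminescence.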
HepG2 viability – kills HepG2 cells in TGF-b inhibitor counter-screen | HepG2 CAGA-GFP viability, ATP luminescence, 18 h | actives 0.76% (n = 410,000) | AID 588856 | Potency, µM (doses to about 46.1 µM), for inactives: at the highest dose activity change, negative = cytotoxicity, actives largely listed as cytotoxic; also: potency is read from the fitted curve at half-maximal effect
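CellTiter-Glo luminescence gave cytotoxicity after 18 hours at 37 degrees C. The cells were HepG2 CAGA-GFP in 1% FBS DMEM, stimulated with 500 pg/mL TGF-beta after compound addition. %Activity was normalised to no-cell wells (complete cell-killing) and DMSO (no toxicity), and curves were fitted and classified.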
IL1B secr inh – blocks inflammasome-driven IL-1 beta release; actives 4.7% (n = 360,000); THP-1 LPS/ATP IL-1B secretion, AlphaLISA, 16 h; stronger effect = lower value; activity change, % at 57.5 µM; in the data active = activity change below about -50%; inconclusive = mostly about -30% to -49%; also: % is scaled to controls: 0 for no effect and ±100 for the full control effect
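Secreted IL-1B measured by AlphaLISA bead assay after 16 h compound exposure of THP-1 cells; compounds (final up to 57.5 uM) added 1 h before LPS (250 ng/mL) and ATP (1.25 mM) stimulation; lower signal means less secretion.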
TDP1 cell noCPT – qHTS for Inhibitors of human tyrosyl-DNA phosphodiesterase 1 (TDP1): qHTS in cells in absence of CPT; Potency, µM (titrated, usually from 46.2 µM), inactives show at the highest dose activity change, negative = growth inhibition, hits mostly inhibitors; DT40 Tdp1-/- hTDP1 cells, no CPT, ATP luminescence, 48 h; actives 15% (n = 420,000); AID 686978, 2013; also: potency is read from the fitted curve at half-maximal effect; % is scaled to controls: 0 for no effect and ±100 for the full control effect; nearly all actives have a fitted effect of over 55% in size
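A cellular qHTS used chicken DT40 cells lacking endogenous Tdp1 but carrying stably transfected human TDP1. Compounds were applied without camptothecin, and cell growth kinetics were judged by ATP-dependent luminescence after ≥48 hr.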
TGFb SMAD3 inh – inhibitors of TGF-b signaling; HepG2 CAGA-GFP TGF-b/SMAD3 reporter, GFP fluorescence, 18 h; TGF-beta stimulated, 500 pg/mL final; Potency, µM (series often up to 46.1 µM), without a hit: at the highest dose activity, negative = inhibition, actives largely listed as inhibitors; actives 1.2% (n = 410,000); AID 588855; also: potency is read from the fitted curve at half-maximal effect; % is scaled to controls: 0 for no effect and ±100 for the full control effect; nearly all actives have a fitted effect of over 65% in size
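GFP signal (ex488/em500-530) from TGF-beta-stimulated HEPG2 CAGA-GFP cells, 500 pg/mL final, 18 h at 37 degrees C in DMEM plus 1% FBS, normalized to unstimulated and DMSO-stimulated controls.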
TDP1 block – inhibitors of human tyrosyl-DNA phosphodiesterase TDP1; recombinant TDP1, AlphaScreen DNA substrate cleavage; AID 485290; Q9NUW8; actives 0.28% (n = 350,000); Potency, µM (titrated, usually from 130 µM), inactives show at the top dose activity change, negative = inhibition, most hits filed as inhibitors; also: potency is read from the fitted curve at half-maximal effect; % is scaled to controls: 0 for no effect and ±100 for the full control effect; nearly all actives have a fitted effect of over 40% in size
Target sequence (Q9NUW8 whole entry, looked up): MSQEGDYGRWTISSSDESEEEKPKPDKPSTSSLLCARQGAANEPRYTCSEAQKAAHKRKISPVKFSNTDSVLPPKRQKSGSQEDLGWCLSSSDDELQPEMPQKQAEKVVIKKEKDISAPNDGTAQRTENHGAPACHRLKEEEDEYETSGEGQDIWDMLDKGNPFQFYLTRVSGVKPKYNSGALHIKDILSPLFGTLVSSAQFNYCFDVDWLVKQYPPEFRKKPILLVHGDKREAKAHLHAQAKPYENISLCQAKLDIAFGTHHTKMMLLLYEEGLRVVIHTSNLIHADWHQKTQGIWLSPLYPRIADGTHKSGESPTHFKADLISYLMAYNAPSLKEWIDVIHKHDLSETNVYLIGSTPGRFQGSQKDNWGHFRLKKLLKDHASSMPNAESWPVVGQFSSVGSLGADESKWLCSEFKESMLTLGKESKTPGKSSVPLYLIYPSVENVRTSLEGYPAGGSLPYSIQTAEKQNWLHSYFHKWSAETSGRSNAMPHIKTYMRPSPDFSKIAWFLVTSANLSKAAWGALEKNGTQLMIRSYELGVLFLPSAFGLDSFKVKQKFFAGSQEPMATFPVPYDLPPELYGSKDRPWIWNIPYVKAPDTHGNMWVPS
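Tdp1 1 nM final; 15 min RT w/ cpd; substrate 15 nM, 5 min; beads 10 ug/ml, 10 min; AlphaScreen read. Neg ctrl: no enzyme.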
* = called active by the depositor; ? = inconclusive; · = not tested or not shown; [ ] = remark or other dose. Unless noted, calls follow the shape of the dose curve; as a rule, active = well fitted curve in the direction sought with a large enough effect; inconclusive = small, poorly fitted or top-dose-only effect, or another doubt; inactive = no such curve, though single readings can be large; an effect the other way counts as inactive or inconclusive.

SMILES	TDP1 cell CPT	HepG2 viability	IL1B secr inh	TDP1 cell noCPT	TGFb SMAD3 inh	TDP1 block
Cc1cc2nc(Cl)c(Cl)nc2cc1C	-7%	11%	-2	8%	17%	·
O=S(=O)(c1ccccc1Cl)N1CCN(c2nc(-c3cccs3)nc3ccccc23)CC1	7.9µM*	·	·	10µM*	·	0%
COc1cc(OC)c(NC(=O)C(Cc2ccccc2)NS(=O)(=O)c2cccc3nsnc23)cc1Cl (configuration not stated)	?	0%	·	?	-13%	5%
CCn1c(COc2ccc(Cl)cc2Cl)nc2ccccc21	?	-1%	·	?	4%	-10%[12.3 µM]
CC(C)(C)S(=O)N1Cc2cc(C(=O)NCCCN3CCOCC3)nc(-c3cccc(-c4cc5ccccc5o4)c3)c2[C@@H]1CCO (some centres not stated)	13µM*	-5%	-9	18µM*	-66%	·
O=C(NC1CCCC1)C(c1ccccn1)N(C(=O)c1csnn1)c1ccccc1Br (configuration not stated)	0%	-20%	5	-2%	-16%	3%
Nc1nc2ccccc2n1S(=O)(=O)c1ccc([N+](=O)[O-])cc1	29µM*	-85%	10	21µM*	13µM*	·
CN(C)c1ccc(/C=C(\C#N)C(=O)OCC(=O)N(C)C2CCS(=O)(=O)C2)cc1 (configuration not stated)	-22%	5%	-15	-20%	?	-16%
COc1ccc(C(=O)c2cn(Cc3ccccc3F)c3ccc(F)cc3c2=O)cc1	?	-14%	·	21µM*	?	6%
CCOc1ccc(CCNC(=O)CCc2cn(Cc3ccc(F)cc3)c3ccccc23)cc1	?	-22%	·	21µM*	?	5%
CCCCCCn1c(=O)n2n(c1=O)[C@@H]1CN(S(=O)(=O)c3ccc(C)cc3)C[C@]1(O)[C@@H](OC(=O)NCc1ccccc1F)C2	?	7.9µM*	-1	?	13µM*	·
O=C(Nc1ccc(Cl)cc1)C1CCCCN1S(=O)(=O)c1ccccc1 (configuration not stated)	?	-8%	-10	7.3µM*	?	-4%
CN(CC(=O)NC(=O)NC1CCCCC1)CC(=O)Nc1ccc(Cl)cc1	?	-10%	?	-15%	-26%	2%
OC(COc1ccc(Cl)cc1)CN1C2=NCCCN2c2ccccc21 (configuration not stated)	21µM*	-4%	-17	21µM*	42%	-4%
CC(C)CN1C(=O)c2ccc(C(=O)Nc3ccc(O)cc3C(=O)O)cc2C1=O	8%	-1%	25	-4%	8%	·
COc1cc(SC)ccc1C(=O)Nc1ccncc1	16µM*	-22%	?	13µM*	-24%	0%
Cc1cc(C)cc(NC(=O)CCc2c(C)nc3c(c2C)c(=O)n(C)c(=O)n3C)c1	?	-6%	·	16µM*	2%	5%
COc1ccccc1N1CCN(C(=O)CSc2nnc3c4ccccc4n(CC(=O)O)c3n2)CC1	-11%	4%	15	-18%	-28%	1%
Cc1nnc(SCC(=O)Nc2cccc(S(=O)(=O)N(C)c3ccccc3)c2)s1	8.2µM*	5%	11	6.5µM*	-14%	-1%
CCn1c(SCC(=O)N(C)c2c(N)n(Cc3ccccc3)c(=O)[nH]c2=O)nnc1-c1cccs1	7%	-18%	-17	-2%	-1%	·
CCCC1=NN(C(=O)C(=O)Nc2ccc(Br)cc2)C(O)(C(F)(F)F)C1 (configuration not stated)	4.1µM*	-78%	21	4.6µM*	?	1%
CCCNC(=O)c1cc(S(=O)(=O)N2CCC3(CC2)OCCO3)ccc1F	-11%	-5%	17	-18%	-7%	·
Cc1ccc([C@H]2C[C@H](O)[C@@H](n3cc(COC(=O)c4ccccc4)nn3)CN2C(=O)c2cccs2)cc1	?	-39%	19	?	-1%	·
CO/N=C\c1cc(C(=O)c2ccc(Cl)cc2Cl)cn1C	-19%	-8%	-62*	?	-5%	6%
O=S(=O)(Nc1ncnc2sc3c(c12)CCC3)c1cc(F)ccc1F	-27%	3%	0	-17%	5%	3%
SMILES	TDP1 cell CPT	HepG2 viability	IL1B secr inh	TDP1 cell noCPT	TGFb SMAD3 inh	TDP1 block
COCCN(C(=O)COC(=O)/C=C/c1cccc(C(F)(F)F)c1)c1c(N)n(CC(C)C)c(=O)[nH]c1=O	18%	0%	9	-18%	11%	1%
N#CNC(=Nc1ccc(Cl)cc1)Oc1ccccc1	?	-160%	-55*	?	-10%	0%
O=C(C1=NNCC1c1ccc(Cl)cc1)C1CO1 (configuration not stated)	8.2µM*	-22%	-67*	?	11%	-2%
Cc1ccc(-n2cc(CNCCc3cscn3)c(-c3ccc(F)cc3)n2)cc1	?	-63%	-94*	23µM*	?	6%
CCOC(=O)C1=C(CN(C)Cc2ccccc2)NC(=O)NC1c1ccc(OC)cc1 (configuration not stated)	?	-20%	·	?	?	-2%
CN1CCN(C(=O)C(N)Cc2ccccc2)CC1 (configuration not stated)	7%	-1%	-9	-25%	-3%	4%
CC(=O)c1ccc(N2CCN(S(=O)(=O)c3ccc(-c4cnc(C5CC5)o4)cc3)CC2)cc1	3.3µM*	9%	30	?	?	0%
CCc1ccc([C@H]2C(C(=O)O)=C[C@@H](C(C)(C)C)N2S(=O)(=O)c2ccc(C)cc2)cc1	-13%	-3%	44	-22%	9%	3%
COc1ccc(C2C(C(C)=O)=C(O)C(=O)N2c2ccc(C)cc2)cc1 (configuration not stated)	-12%	23%	0	3%	19%	·
